M1 PAM: positive allosteric modulators of human M1 muscarinic receptor; P11229; CHO-K1 hM1, Fluo-8 calcium fluorescence, ACh EC20; 0% = ACh EC20, 100% = maximal ACh; activation, % at 3 µM; 360,000 tested, 0.088% active; AID 588819; in the data active means activation above about 19%, passing the limit was not always enough
Target sequence (P11229 whole entry, looked up): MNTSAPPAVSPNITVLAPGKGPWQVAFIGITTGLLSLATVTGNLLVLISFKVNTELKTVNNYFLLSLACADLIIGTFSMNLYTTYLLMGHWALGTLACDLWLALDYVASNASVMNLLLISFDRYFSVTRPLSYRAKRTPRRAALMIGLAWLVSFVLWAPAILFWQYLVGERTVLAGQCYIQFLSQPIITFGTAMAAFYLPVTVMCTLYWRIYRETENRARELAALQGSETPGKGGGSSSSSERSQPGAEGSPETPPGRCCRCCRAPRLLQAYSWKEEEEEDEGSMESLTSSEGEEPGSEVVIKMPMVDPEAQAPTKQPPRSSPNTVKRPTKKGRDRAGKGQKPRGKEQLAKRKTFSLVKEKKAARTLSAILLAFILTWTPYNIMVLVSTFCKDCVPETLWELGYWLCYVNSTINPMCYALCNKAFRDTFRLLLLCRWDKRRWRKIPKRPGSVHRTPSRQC
M1 ag parental: nonselective activator or artifact in parental CHO-K1 cells. activation, % at 3 µM. Fluo-8 calcium fluorescence; scaled to maximal ATP response, vehicle zero. 360,000 tested, 0.48% active; in the data active means activation above about 15%;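 further: untransfected CHO-K1 host cells lacking M1 receptor as counterscreen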
CHRM1 agonist: agonists of human M1 muscarinic receptor; CHO-K1 hM1, Fluo-8 calcium fluorescence, agonist mode; 0% DMSO, 100% acetylcholine EC100; AID 588814; activation, % at 3 µM; P11229; 360,000 tested, 0.33% active;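 active means activation above the run's mean compound activation plus 3 SD, cut at about 16% in these data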;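 further: peak over basal fluorescence ratio within a 140 s kinetic read after compound addition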
CHO-K1 Ca antag: nonselective inhibitor or artifact in parental CHO-K1 cells; ATP-induced calcium, Fluo-8 fluorescence; inhibition, % at 3 µM; 360,000 tested, 0.6% active;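 active means inhibition above a per-plate cutoff, the plate's mean sample inhibition plus 3 SD, cut at about 24% in these data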;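 further: 0% = DMSO plus EC80 ATP and 100% = DMSO alone without ATP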
M1 PAM parental: M1 PAM counterscreen hit in parental CHO-K1 cells | ATP EC20, Fluo-8 calcium fluorescence; 0% at ATP EC20, 100% at ATP max | activation, % at 3 µM | 360,000 tested, 0.02% active | AID 602247;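 active means activation above the run cutoff, the mean activation of all test compounds plus 3 SD, cut at about 40% in these data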;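 further: peak over basal fluorescence ratio in a 140 s read after ATP addition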
CHRM1 antagonist: blocks human M1 muscarinic receptor; inhibition, % at 3 µM; 360,000 tested, 1.3% active; P11229; CHO-K1 hM1, Fluo-8 calcium fluorescence, ACh EC80 antagonist;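 active means percent inhibition above its own plate's cutoff, namely the mean of that plate's compound wells plus 3 SD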;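 further: peak over basal fluorescence ratio during 140 s after agonist addition; 0% = ACh EC80 plus DMSO and 100% = DMSO alone without agonist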
Starred values were filed as active, the others as inactive. An excerpt weighted towards active compounds, which were near 2.4% of everything screened.

How did COc1ccc(NS(=O)(=O)c2cccc(C(=O)NCc3ccccc3CN3CCOCC3)c2)cc1 do in these assays?
M1 PAM: -5.9; M1 ag parental: 7.5; CHRM1 agonist: 22.9*; CHO-K1 Ca antag: -16.6; M1 PAM parental: 9.8; CHRM1 antagonist: 6.1

How did CC(=O)Nc1cccc(-n2nnc(SCC(=O)Nc3ccc(F)c(Cl)c3)n2)c1 do in these assays?
M1 PAM: 0.8; M1 ag parental: 22.0*; CHRM1 agonist: 0.3; CHO-K1 Ca antag: 15.3; M1 PAM parental: -1.5; CHRM1 antagonist: -3.8

What do the screens show for `CC(C)c1ccc(CNC(=O)C(=O)Nc2nccs2)cc1`?
M1 PAM: -5.5; M1 ag parental: -0.1; CHRM1 agonist: -5.0; CHO-K1 Ca antag: 16.3; M1 PAM parental: -11.4; CHRM1 antagonist: 8.5

What do the screens show for `Cc1ccc([N+](=O)[O-])cc1NC(=O)c1ccc(-c2ccccc2)cc1`?
M1 PAM: -7.6; M1 ag parental: -0.3; CHRM1 agonist: -2.3; CHO-K1 Ca antag: 23.8*; M1 PAM parental: -5.5; CHRM1 antagonist: 22.8

What do the screens show for `O=C1NC(c2cccc([N+](=O)[O-])c2)Oc2ccccc21` (configuration not stated)?
M1 PAM: -7.1; M1 ag parental: -0.8; CHRM1 agonist: -2.8; CHO-K1 Ca antag: 27.4*; M1 PAM parental: -19.5; CHRM1 antagonist: 10.1

How did CCCn1nc(C(=O)NNC(=O)CCCOc2ccc(C)cc2)c2ccccc2c1=O do in these assays?
M1 PAM: 6.0; M1 ag parental: -0.5; CHRM1 agonist: -5.4; CHO-K1 Ca antag: -5.5; M1 PAM parental: -12.0; CHRM1 antagonist: -5.4

Results for O=C(Nc1ccc(C(F)(F)F)cc1)c1ccccc1-n1cnnn1 ?
M1 PAM: 15.2; M1 ag parental: 1.6; CHRM1 agonist: -2.1; CHO-K1 Ca antag: -17.6; M1 PAM parental: 10.1; CHRM1 antagonist: -12.3

What do the screens show for `COc1cc(OC)cc(-c2noc([C@@H]3O[C@H](CO)[C@@H](O)[C@H]3O)n2)c1`?
M1 PAM: 9.7; M1 ag parental: -0.1; CHRM1 agonist: -1.2; CHO-K1 Ca antag: -9.1; M1 PAM parental: 13.6; CHRM1 antagonist: -17.4

Results for CC(C)(C)C(=O)NC(=S)NNC(=O)c1ccc(-c2ccccc2)cc1 ?
M1 PAM: -23.9; M1 ag parental: 107.0*; CHRM1 agonist: 115.1*; CHO-K1 Ca antag: 95.1*; M1 PAM parental: -25.9; CHRM1 antagonist: 102.9*

What do the screens show for `O=C(CN1C(=O)NC2(CCCC2)C1=O)Nc1nc2ccccc2[nH]1`?
M1 PAM: 15.2; M1 ag parental: 0.1; CHRM1 agonist: -0.8; CHO-K1 Ca antag: 7.3; M1 PAM parental: -12.5; CHRM1 antagonist: -9.1

Results for C/C(=N/NC(=O)CN(c1ccccc1)S(=O)(=O)c1ccccc1)c1ccccc1O ?
M1 PAM: -0.7; M1 ag parental: 0.4; CHRM1 agonist: -2.5; CHO-K1 Ca antag: -0.8; M1 PAM parental: -5.4; CHRM1 antagonist: -9.7

What do the screens show for `CC(=O)OCCCCCCCCCCC[N+]1(C)CCCCC1`?
M1 PAM: -22.8; M1 ag parental: 0.0; CHRM1 agonist: -5.9; CHO-K1 Ca antag: -5.8; M1 PAM parental: 5.5; CHRM1 antagonist: 64.7*

How did CC(C)c1ccc(S(=O)(=O)NC2CCS(=O)(=O)C2)cc1 (configuration not stated) do in these assays?
M1 PAM: 17.6; M1 ag parental: 0.4; CHRM1 agonist: 1.6; CHO-K1 Ca antag: 2.0; M1 PAM parental: -16.0; CHRM1 antagonist: -21.9

What do the screens show for `C#CCSc1nc(-c2cccs2)ccc1C#N`?
M1 PAM: -8.2; M1 ag parental: -0.2; CHRM1 agonist: -4.9; CHO-K1 Ca antag: -2.5; M1 PAM parental: 4.5; CHRM1 antagonist: 6.1

Results for CN(C(=O)CCN1C(=O)c2ccccc2C1=O)c1ccccc1 ?
M1 PAM: 2.3; M1 ag parental: -0.2; CHRM1 agonist: -2.6; CHO-K1 Ca antag: -9.9; M1 PAM parental: 21.1; CHRM1 antagonist: -6.2

How did COc1ccc(NC(=O)Cn2nnc(C(=O)NCCc3ccccc3)c2N)cc1 do in these assays?
M1 PAM: 11.3; M1 ag parental: 18.8*; CHRM1 agonist: -3.7; CHO-K1 Ca antag: 2.9; M1 PAM parental: 15.1; CHRM1 antagonist: -4.8

How did COc1ccc(C(=O)N/N=C/c2ccc3cccc(OCc4ccccc4)c3n2)cc1 do in these assays?
M1 PAM: -8.1; M1 ag parental: 3.9; CHRM1 agonist: 1.0; CHO-K1 Ca antag: 4.5; M1 PAM parental: 25.0; CHRM1 antagonist: 31.5*

Results for CCN(CC)C(=O)C1=C(C)N(CCC2=CCCCC2)C(=O)C(CC(=O)NCC2CCCCC2)C1 (configuration not stated) ?
M1 PAM: -4.3; M1 ag parental: -0.6; CHRM1 agonist: -7.6; CHO-K1 Ca antag: 24.7*; M1 PAM parental: -13.1; CHRM1 antagonist: 9.5

What do the screens show for `Cc1nc2nc(SCC(=O)NCCN3CCOCC3)nn2c(C)c1Cc1ccccc1`?
M1 PAM: 1.0; M1 ag parental: 0.1; CHRM1 agonist: -4.1; CHO-K1 Ca antag: -3.2; M1 PAM parental: -2.6; CHRM1 antagonist: -3.8

How did N#CC1(Nc2cccc(Cl)c2)CCCC1 do in these assays?
M1 PAM: 9.0; M1 ag parental: 0.3; CHRM1 agonist: -1.9; CHO-K1 Ca antag: -3.6; M1 PAM parental: 13.6; CHRM1 antagonist: -11.8

Results for Nc1nc2c(F)c(F)c(F)cc2s1 ?
M1 PAM: 12.8; M1 ag parental: 1.2; CHRM1 agonist: -1.0; CHO-K1 Ca antag: -9.2; M1 PAM parental: 12.8; CHRM1 antagonist: -11.3

Results for CCC(C)(C)NC(=O)c1cc(S(=O)(=O)N2CCCCC2)ccc1N1CCOCC1 ?
M1 PAM: 8.2; M1 ag parental: 0.0; CHRM1 agonist: -6.4; CHO-K1 Ca antag: 0.2; M1 PAM parental: -6.6; CHRM1 antagonist: 8.0

How did CO/N=C/c1ccc(Sc2ccccc2)c([N+](=O)[O-])c1 do in these assays?
M1 PAM: 8.1; M1 ag parental: -0.8; CHRM1 agonist: -0.1; CHO-K1 Ca antag: 25.5*; M1 PAM parental: -6.2; CHRM1 antagonist: -3.2

What do the screens show for `CSc1ccccc1NC(=O)c1ccccc1`?
M1 PAM: 8.3; M1 ag parental: 16.1*; CHRM1 agonist: -3.9; CHO-K1 Ca antag: -0.1; M1 PAM parental: 10.0; CHRM1 antagonist: -10.8

How did CC1(CCc2ccc3c(c2)OCO3)NCCc2c1[nH]c1ccccc21 (configuration not stated) do in these assays?
M1 PAM: 3.6; M1 ag parental: 20.7*; CHRM1 agonist: -0.9; CHO-K1 Ca antag: 4.7; M1 PAM parental: -3.4; CHRM1 antagonist: -5.8

Results for C[N+]1(CC(=O)OC2CCCCCCCCCCC2)CCCC1 ?
M1 PAM: -38.5; M1 ag parental: 2.1; CHRM1 agonist: -15.3; CHO-K1 Ca antag: 0.9; M1 PAM parental: 13.4; CHRM1 antagonist: 68.6*

What do the screens show for `O=C(Nc1ccc(Cl)cc1)N1CCC(c2nc(-c3ccccc3Cl)no2)CC1`?
M1 PAM: -16.6; M1 ag parental: 5.8; CHRM1 agonist: 0.4; CHO-K1 Ca antag: 10.3; M1 PAM parental: 6.0; CHRM1 antagonist: 19.9*

Source: PubChem (The Scripps Research Institute Molecular Screening Center)
